These results are taken from PubChem BioAssay (Tox21).

Inconclusive results are not listed. Where a call stands in place of a potency, no number is given. Calls of active or inactive are those of the source. Calls come from the whole dose curve; as a rule, active = well fitted cell-killing curve with a large enough effect in the repeat runs; inconclusive = weak or mixed curves, or effect the other way; inactive = flat fitted curve, though single readings scatter.

A short description of test [1]: cAMP Responsive Elements (CRE) small molecule antagonists, cell-based qHTS assay: qHTS cell viability counter screen (AID 2060913). Note: nearly all actives have a fitted effect of over 40% in size. An outline of the steps:
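HEK293T CRE-bla, 2,000 cells/well, 18 h preincubation; cpd in DMSO + NKH477 0.25 uM final, 3 h 37 C/5% CO2; LiveBLAzer 2 h RT, then CellTiter-Glo 30 min RT, luminescence.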
(In general: Quantitative high-throughput screening tests each substance at several concentrations.)

Test [2] can be described thus: cAMP Responsive Elements (CRE) small molecule agonists, cell-based qHTS assay: qHTS cell viability counter screen (AID 2060914). Note: nearly all actives have a fitted effect of over 50% in size. An outline of the steps: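 In the same wells as the reporter read, viability of CRE-bla HEK 293T cells was quantified by CellTiter-Glo luminescence after a 3 h compound exposure.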

With `Cc1c(C(=O)c2c[nH]n(C)c2=O)ccc(S(C)(=O)=O)c1C1=NOCC1`, the Potency entry in test [1] and in test [2] was “inactive” each time.
For `Oc1ccc(C(O)CNCCCCCCNCC(O)c2ccc(O)c(O)c2)cc1O` (stereo unspecified), the Potency entry in test [1] and in test [2] was “inactive” each time.
`CCOC(=O)CCC(C)=O`: the Potency entry in test [1] and in test [2] was “inactive” throughout.
Take `O=C(O)c1ccccc1Cl`: the Potency entry in test [1] and in test [2] was “inactive” throughout.
As for `c1ccc(CC2=NCCN2)cc1`, the Potency entry in test [1] and in test [2] was “inactive” in each case.
With `C1COCCN1`, the Potency entry in test [1] and in test [2] was “inactive” in each case.
In the case of `CC(C)(O)C(=O)O`, the Potency entry in test [1] and in test [2] was “inactive” in each case.
With `CCOc1nc2cccc(C(=O)O)c2n1Cc1ccc(-c2ccccc2-c2nn[nH]n2)cc1`, the Potency result in test [1] and in test [2] was “inactive” each time.
For `O=C1C(N(CO)C(=O)NCO)N(CO)C(=O)N1CO` (stereo unspecified), the Potency result in test [1] and in test [2] was “inactive” each time.
As to `COCCOC(=O)c1ccccc1C(=O)OCCOC`, the Potency result in test [1] and in test [2] was “inactive” in each case.
Regarding `CCCC=O`, the Potency result in test [1] and in test [2] was “inactive” in each case.
Consider `NC1CCCCC1`, for which the Potency entry in test [1] and in test [2] was “inactive” throughout.
`CCOC(=O)C1=C(C)NC(C)=C(C(=O)OC)C1c1cccc(Cl)c1Cl` (stereo unspecified): the Potency result in test [1] and in test [2] was “inactive” in each case.
Turning to `O=C(O)c1ccccc1-c1ccc(C(F)(F)F)cc1`, the Potency result in test [1] and in test [2] was “inactive” throughout.
With `FB(F)F`, the Potency entry in test [1] and in test [2] was “inactive” in each case.
`CCCCCCCOC(=O)c1ccccc1C(=O)OCCCCCCC`: the Potency result in test [1] and in test [2] was “inactive” throughout.
`CC(=O)OCC(=O)[C@@]1(O)CC[C@H]2[C@@H]3CCC4=CC(=O)C=C[C@]4(C)[C@@]3(F)[C@@H](O)C[C@@]21C`: the Potency entry in test [1] and in test [2] was “inactive” throughout.
Consider `OCCCCC(O)CO` (stereo unspecified), for which the Potency entry in test [1] and in test [2] was “inactive” in each case.
`CCC(=O)CC`: the Potency result in test [1] and in test [2] was “inactive” each time.
As for `CC[N+](CC)(CC)CCOC(=O)C(C1CCCC1)C1CCCC1`, the Potency entry in test [1] and in test [2] was “inactive” in each case.
On to `CCN(Cc1cccc(S(=O)(=O)O)c1)c1ccc(C(=C2C=CC(=[N+](CC)Cc3cccc(S(=O)(=O)[O-])c3)C=C2)c2ccccc2)cc1`, for which the Potency result in test [1] and in test [2] was “inactive” throughout.
Regarding `CCCCNS(=O)(=O)c1ccccc1`, the Potency entry in test [1] and in test [2] was “inactive” each time.
Take `COc1cc(C(=O)N2CCCCCCC2)cc(OC)c1OC`: the Potency result in test [1] and in test [2] was “inactive” in each case.
Turning to `CC(C)C[C@H](NC(=O)OCC1c2ccccc2-c2ccccc21)C(=O)O`, the Potency entry in test [1] and in test [2] was “inactive” each time.
As for `COc1ccccc1[N+](=O)[O-]`, the Potency result in test [1] and in test [2] was “inactive” each time.
With `O=C(C1CCCCC1)N1CC(=O)N2CCc3ccccc3C2C1` (stereo unspecified), the Potency entry in test [1] and in test [2] was “inactive” each time.
`CCn1c2ccccc2c2cc([N+](=O)[O-])ccc21`: the Potency result in test [1] and in test [2] was “inactive” throughout.
In the case of `C[C@@H](O[C@H]1OCCN(Cc2n[nH]c(=O)[nH]2)[C@H]1c1ccc(F)cc1)c1cc(C(F)(F)F)cc(C(F)(F)F)c1`, the Potency entry in test [1] and in test [2] was “inactive” throughout.
For `CCCCOC(=O)COc1ccc(Cl)cc1Cl`, the Potency result in test [1] and in test [2] was “inactive” each time.
Take `C=C(C)CC(C)(C)C`: the Potency result in test [1] and in test [2] was “inactive” in each case.
With `C[C@H]1c2cccc(O)c2C(O)=C2C(=O)[C@]3(O)C(O)=C(C(N)=O)C(=O)[C@@H](N(C)C)[C@@H]3[C@@H](O)[C@@H]21`, the Potency entry in test [1] and in test [2] was “inactive” throughout.
Consider `CC(=O)N[C@@H](Cc1ccc(O)cc1)C(=O)O`, for which the Potency result in test [1] and in test [2] was “inactive” each time.
For the molecule `CC(C)(O)C#CC(C)(C)O`, the Potency entry in test [1] and in test [2] was “inactive” each time.
`O=C(O)CCNC(=O)c1ccc(N=Nc2ccc(O)c(C(=O)O)c2)cc1`: the Potency entry in test [1] and in test [2] was “inactive” throughout.
As for `C/C(=N\[Si](C)(C)C)O[Si](C)(C)C`, the Potency entry in test [1] and in test [2] was “inactive” throughout.
In the case of `COc1ccc(COC=O)cc1`, the Potency result in test [1] and in test [2] was “inactive” in each case.
For the molecule `O=C(O)c1cc(=O)c2c(OCC(O)COc3cccc4oc(C(=O)O)cc(=O)c34)cccc2o1`, the Potency result in test [1] and in test [2] was “inactive” throughout.
Regarding `O=C(NCc1ncc(C(F)(F)F)cc1Cl)c1c(Cl)cccc1Cl`, the Potency result in test [1] and in test [2] was “inactive” in each case.
On to `O=C(OC1C[C@H]2CC[C@@H](C1)[N+]21CCCC1)C(O)(c1ccccc1)c1ccccc1` (stereo partly specified), for which the Potency result in test [1] and in test [2] was “inactive” throughout.
In the case of `CSc1nnc(C(C)(C)C)c(=O)[nH]1`, the Potency result in test [1] and in test [2] was “inactive” throughout.
In the case of `C#C[C@]1(O)CC[C@H]2[C@@H]3CCc4cc(OC)ccc4[C@H]3CC[C@@]21C`, the Potency entry in test [1] and in test [2] was “inactive” in each case.
As to `Cc1cccc(Nc2ccncc2S(=O)(=O)NC(=O)NC(C)C)c1`, the Potency entry in test [1] and in test [2] was “inactive” throughout.
As for `CC(C)=CC(C)(C)C`, the Potency result in test [1] and in test [2] was “inactive” in each case.
Turning to `CCOc1cc(NC(C)=O)ccc1C(=O)OC`, the Potency entry in test [1] and in test [2] was “inactive” each time.
As for `CC(C)(C)C(=O)Oc1ccc(S(=O)(=O)Nc2ccccc2C(=O)NCC(=O)O)cc1`, the Potency entry in test [1] and in test [2] was “inactive” throughout.
Take `O=C(O)c1cccc(C[C@@H]2COc3ccc(OCc4nc5cc(F)ccc5s4)cc3[C@@H]2O)c1`: the Potency entry in test [1] and in test [2] was “inactive” each time.
Regarding `Cc1cnc(C)c(C)n1`, the Potency result in test [1] and in test [2] was “inactive” throughout.
`COC(=O)c1cc(Cl)ccc1[N+](=O)[O-]`: the Potency entry in test [1] and in test [2] was “inactive” each time.
For the molecule `CN1C(=O)N(C)C(O)C1O` (stereo unspecified), the Potency entry in test [1] and in test [2] was “inactive” in each case.
On to `CCc1ccc(C=O)cc1`, for which the Potency result in test [1] and in test [2] was “inactive” each time.
On to `O=Cc1ccc(Cl)c(Cl)c1`, for which the Potency result in test [1] and in test [2] was “inactive” in each case.
In the case of `O=C1O[C@H]([C@@H](O)CO)C(O)=C1O`, the Potency entry in test [1] and in test [2] was “inactive” in each case.
For `CCCCOCCOCCOCCO`, the Potency result in test [1] and in test [2] was “inactive” in each case.
